# Laboratory results as given in PubChem BioAssay (NCATS).
# Records with an inconclusive call do not appear. Where a call stands in place of a potency, no number is given. Active and inactive are the calls of the source. Calls follow the shape of the dose curve; as a rule, active = well fitted inhibition curve with a large enough effect; inconclusive = small, poorly fitted or top-dose-only effect; inactive = no such curve, though single readings can be large or run the other way.
# Experiment: HTS Assay for Allosteric Antagonists of the Human D2 Dopamine Receptor: Hit Validation in HTRF (AID 624455);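 also: stable D1 dopamine receptor cell line scored for blocking the D1 response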
# Conditions: Cells stably expressing D1 dopamine receptor, inhibition mode; series mostly up to 46.1 µM
# Outline: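 Signal from an HTRF read-out in D1-expressing stable cells gave hit activity as inhibition of the D1 response.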
row,SMILES,Potency
1,CCc1c(C(=O)NCCc2ccc(N3CCCCC3)cc2)[nH]c2ccc(Cl)cc12,inactive
2,COc1ccccc1N1CCN(CCN(C(=O)c2ccc(I)cc2)c2ccccn2)CC1,inactive
3,CN1CCc2ccccc2Cc2[nH]c3ccccc3c2CC1,inactive
4,OC[C@H]1O[C@@H](n2cnc3c(NC4CCCC4)ncnc32)[C@H](O)[C@@H]1O,inactive
5,OC[C@H]1O[C@@H](n2cnc3c(Nc4ccccc4)ncnc32)[C@H](O)[C@@H]1O,inactive
6,CNCC[C@H](Oc1ccc(C(F)(F)F)cc1)c1ccccc1,inactive
7,COc1ccccc1CNCCCCCCNCCCCCCCCNCCCCCCNCc1ccccc1OC,inactive
8,Nc1nc(SCc2ccc([N+](=O)[O-])cc2)c2ncn([C@@H]3O[C@H](CO)[C@@H](O)[C@H]3O)c2n1,inactive
9,C[N+](C)(C)CCOP(=O)(O)OP(=O)([O-])OC[C@H]1O[C@@H](n2ccc(N)nc2=O)[C@H](O)[C@@H]1O,inactive
10,O=C1O/C(=C/Br)CCC1c1cccc2ccccc12 (stereo not given),inactive
11,CSc1ccccc1N1CCN(CCCCCC(=O)NC2CCCc3ccccc32)CC1 (stereo not given),inactive
12,O=C(c1ccc(OCCCc2cnc[nH]2)cc1)C1CC1,inactive
13,CC(=O)N[C@H](C(=O)O)C(C)(C)SN=O,inactive
14,Nc1ncnc2c1c(I)cn2[C@@H]1C[C@H](N)[C@@H](O)[C@H]1O,inactive
15,O=C(O)c1cc(=O)c2c(Cl)cc(Cl)cc2[nH]1,inactive
